PubChem BioAssay
Activity calls are given as the source filed them. Unless noted, how the calls were made is not given here.

Experiments:
[1] = anti-His antibody binders, primary screen, artefact control for SMM control protein annotation, biochemical, small-molecule microarray, 635 nm fluorescence (AID 1128); details: anti-His Alexa647 antibody binding, higher = more signal;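 further: score merges feature fluorescence with signal-to-noise for each printed compound spot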
[2] = system: Human papillomavirus type 1a E7 protein (residues 1-88); assay: HPV1a E7 small-molecule binders, primary screen, biochemical, small-molecule microarray, residues 1-88, 635 nm (AID 1129); details: small-molecule microarray binding, fluorescence 635 nm; higher = more signal
[3] = molecular target: Focal adhesion kinase 1 (Homo sapiens) (UniProt Q05397); assay: small-molecule microarray binders of FAK, primary screen, biochemical, 635/667 nm fluorescence, BSA, DTT (AID 1130); details: PTK2 binding, 635 nm fluorescence, higher = more signal;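 further: composite of spot emission at 667 nm and signal to noise over triplicate slides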
Sequence of Focal adhesion kinase 1 (Homo sapiens) (Q05397 whole entry, looked up): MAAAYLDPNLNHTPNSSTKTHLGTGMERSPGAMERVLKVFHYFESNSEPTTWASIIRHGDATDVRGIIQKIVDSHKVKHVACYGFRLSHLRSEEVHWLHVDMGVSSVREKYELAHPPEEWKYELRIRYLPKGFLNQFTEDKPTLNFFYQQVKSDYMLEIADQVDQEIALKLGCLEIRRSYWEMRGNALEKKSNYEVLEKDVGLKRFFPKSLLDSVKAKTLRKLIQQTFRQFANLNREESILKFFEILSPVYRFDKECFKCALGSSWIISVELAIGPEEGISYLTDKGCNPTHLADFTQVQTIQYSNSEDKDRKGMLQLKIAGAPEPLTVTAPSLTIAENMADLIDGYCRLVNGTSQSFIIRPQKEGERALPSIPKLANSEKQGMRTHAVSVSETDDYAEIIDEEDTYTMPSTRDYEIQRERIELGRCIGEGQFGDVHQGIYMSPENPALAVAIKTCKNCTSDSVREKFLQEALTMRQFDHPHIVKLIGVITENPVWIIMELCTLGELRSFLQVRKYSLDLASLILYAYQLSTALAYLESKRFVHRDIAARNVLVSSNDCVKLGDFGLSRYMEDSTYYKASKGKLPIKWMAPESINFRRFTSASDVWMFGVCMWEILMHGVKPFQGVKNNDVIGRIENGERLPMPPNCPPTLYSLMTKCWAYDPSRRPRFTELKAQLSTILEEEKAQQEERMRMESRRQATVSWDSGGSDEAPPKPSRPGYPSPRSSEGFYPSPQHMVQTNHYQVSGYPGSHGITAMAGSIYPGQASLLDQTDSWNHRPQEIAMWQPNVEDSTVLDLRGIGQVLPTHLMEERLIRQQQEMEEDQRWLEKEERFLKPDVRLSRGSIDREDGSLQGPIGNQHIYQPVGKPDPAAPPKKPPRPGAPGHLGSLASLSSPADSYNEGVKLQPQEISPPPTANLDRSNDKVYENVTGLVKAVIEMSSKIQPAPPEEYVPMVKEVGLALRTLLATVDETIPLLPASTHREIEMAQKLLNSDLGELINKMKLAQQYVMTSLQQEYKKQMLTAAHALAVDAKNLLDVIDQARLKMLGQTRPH

[4] = system: Fibrinogen (Alexa647-labelled); assay: fibrinogen binders on compound microarrays, profiling panel, artefact control for SMM control-protein annotation, biochemical, small-molecule microarray, 635/667 nm fluorescence (AID 1131); details: fibrinogen-A647 binding fluorescence, higher = more signal;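 further: z-score merges 667 nm fluorescence with per-spot signal-to-noise over triplicate slides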
[5] = molecular target: Follistatin (Homo sapiens) (UniProt P19883); assay: follistatin binders on small-molecule microarrays, primary screen, biochemical, small-molecule microarray, 635/667 nm fluorescence (AID 1132); details: FST binding, 635 nm fluorescence, higher = more signal
Sequence of Follistatin (Homo sapiens) (P19883 whole entry, looked up): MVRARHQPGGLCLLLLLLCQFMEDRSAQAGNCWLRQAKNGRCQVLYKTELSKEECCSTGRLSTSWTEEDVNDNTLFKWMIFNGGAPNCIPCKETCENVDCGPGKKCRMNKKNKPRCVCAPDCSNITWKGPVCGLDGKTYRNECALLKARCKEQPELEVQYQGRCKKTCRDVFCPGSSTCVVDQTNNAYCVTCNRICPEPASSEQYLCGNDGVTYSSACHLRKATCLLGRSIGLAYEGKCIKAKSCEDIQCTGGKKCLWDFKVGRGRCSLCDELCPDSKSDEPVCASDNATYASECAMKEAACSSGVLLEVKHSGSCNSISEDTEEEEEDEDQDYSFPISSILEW

[6] = molecular target: Fibroblast growth factor 2 (Homo sapiens) (UniProt P09038); assay: FGF2 binders on small-molecule microarrays, primary screen, biochemical, small-molecule microarray, 635/667 nm fluorescence (AID 1133); details: small-molecule microarray binding, FGF2, fluorescence 635/667; higher = more signal
Sequence of Fibroblast growth factor 2 (Homo sapiens) (P09038 whole entry, looked up): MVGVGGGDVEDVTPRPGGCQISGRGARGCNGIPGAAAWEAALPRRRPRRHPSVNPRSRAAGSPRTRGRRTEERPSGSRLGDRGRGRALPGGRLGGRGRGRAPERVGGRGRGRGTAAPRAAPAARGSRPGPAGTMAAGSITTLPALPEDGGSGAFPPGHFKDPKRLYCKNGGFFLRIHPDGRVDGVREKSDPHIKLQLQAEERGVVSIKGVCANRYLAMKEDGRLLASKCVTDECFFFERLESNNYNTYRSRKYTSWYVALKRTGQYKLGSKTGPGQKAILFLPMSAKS

[7] = mitochondrial membrane potential change in A549 cells, profiling panel, cell-based, JC-1 fluorescence, basal, 24 h, 100 nL (AID 1138); details: higher = more signal;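 further: A549 lung adenocarcinoma cells under basal conditions with no added stimulus; test concentration not given here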
Lefty1 = Lefty1 binders on small-molecule microarrays, primary screen, biochemical, small-molecule microarray, 635/667 nm fluorescence (AID 1139); details: small-molecule microarray binding, fluorescence 635/667; higher = more signal
[8] = system: wheat germ agglutinin (Triticum aestivum), Alexa647-labelled; assay: wheat germ agglutinin binders on compound microarrays, profiling panel, artefact control for SMM control-protein annotation, biochemical, small-molecule microarray, 635/667 nm fluorescence (AID 1140); details: WGA-A647 binding, 635 nm fluorescence, higher = more signal;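 further: score merges 667 nm feature emission with signal to noise over triplicate slides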
[9] = molecular target: Luciferin 4-monooxygenase (Photinus pyralis) (UniProt P08659); assay: firefly luciferase enzyme inhibitors, primary screen, biochemical, luminescence, purified enzyme, 2006 set (AID 1141); details: SteadyGlo luminescence, 30 min, higher = more signal, called active from +8 up or from −8 down;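 further: cell-free assay with purified firefly luciferase at 100 ng per well in PBS; test concentration not given here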
Sequence of Luciferin 4-monooxygenase (Photinus pyralis) (P08659 whole entry, looked up): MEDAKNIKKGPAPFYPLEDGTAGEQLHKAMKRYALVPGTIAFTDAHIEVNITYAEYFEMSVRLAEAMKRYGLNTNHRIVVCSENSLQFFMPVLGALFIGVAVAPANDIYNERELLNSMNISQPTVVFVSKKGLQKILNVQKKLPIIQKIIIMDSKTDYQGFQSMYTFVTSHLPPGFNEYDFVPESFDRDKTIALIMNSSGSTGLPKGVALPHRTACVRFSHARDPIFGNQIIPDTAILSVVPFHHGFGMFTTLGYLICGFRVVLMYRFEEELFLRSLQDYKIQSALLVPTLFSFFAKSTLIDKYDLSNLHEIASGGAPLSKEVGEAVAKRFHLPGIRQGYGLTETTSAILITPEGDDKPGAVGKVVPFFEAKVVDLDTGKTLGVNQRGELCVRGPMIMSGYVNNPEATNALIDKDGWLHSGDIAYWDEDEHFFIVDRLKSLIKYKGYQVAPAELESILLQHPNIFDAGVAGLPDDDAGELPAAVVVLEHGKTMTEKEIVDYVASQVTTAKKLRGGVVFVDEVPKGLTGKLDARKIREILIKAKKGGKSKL

[10] = system: Wnt5a (protein binding on small-molecule microarray); assay: Wnt5a binders on small-molecule microarray, primary screen, biophysical, 635/667 nm fluorescence (AID 1142); details: 635 nm fluorescence, higher = more signal;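 further: fluorescence read at 667 nm with signal to noise per printed feature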
[11] = cell viability in Huh7 cells, primary screen, cytotoxicity control for HCV replication inhibitor project, CellTiter-Glo luminescence, basal, 48 h (AID 1143); details: Huh7 HCV replicon, higher = more signal, called active from +8 up or from −8 down;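 further: Huh7 hepatoma cells carrying a hepatitis C replication reporter with no stimulus; test concentration not given here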
[12] = P. aeruginosa biofilm formation inhibitors, primary screen, PAO1 strain, BacTiter-Glo luminescence, LB-PBS (AID 1144); details: 12 h, higher = more signal
[13] = CREB reporter modulators without forskolin, primary screen, cell-based, PC12, CRE-LacZ reporter, unstimulated (AID 1145); details: no forskolin, luminescence, 4.5 h, higher = more signal, called active from +8 up or from −8 down
[14] = CREB reporter modulators under forskolin, primary screen, cell-based, PC12, CRE-LacZ reporter, forskolin-stimulated (AID 1146); details: luminescence, 4.5 h, higher = more signal, called active from +8 up or from −8 down;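 further: PC12 cells with 6xCRE LacZ reporter stimulated by forskolin 10 µM; beta-galactosidase reporter signal reflecting CREB driven transcription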
[15] = molecular target: Streptavidin (Streptomyces avidinii) (UniProt P22629); assay: streptavidin binders on small-molecule microarray, primary screen, artefact control for SMM compound annotation, biophysical, 635/667 nm fluorescence (AID 1147); details: streptavidin binding, higher = more signal;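 further: signal reflects streptavidin binding to arrayed compounds as a control protein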
Sequence of Streptavidin (Streptomyces avidinii) (P22629 whole entry, looked up): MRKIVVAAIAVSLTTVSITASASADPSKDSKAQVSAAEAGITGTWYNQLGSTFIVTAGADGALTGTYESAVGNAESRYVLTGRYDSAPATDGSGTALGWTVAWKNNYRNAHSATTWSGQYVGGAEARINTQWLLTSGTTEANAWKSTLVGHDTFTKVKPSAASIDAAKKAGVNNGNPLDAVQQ

[16] = small-molecule binders of probe aInhba, primary screen, biochemical, small-molecule microarray, 635/667 nm fluorescence (AID 1148); details: higher = more signal;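 further: score merges 667nm spot fluorescence with signal-to-noise for antibody binding to printed compounds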
Torsin-1A (Homo sapiens) [17] = molecular target: Torsin-1A (Homo sapiens) (UniProt O14656); assay: torsin A binders from cell lysate, primary screen, small-molecule microarray, wild-type, 635/667 nm (AID 1149); details: COS7 hTOR1A-WT lysate, 635 nm fluorescence, higher = more signal
Sequence of Torsin-1A (Homo sapiens) (O14656 whole entry, looked up): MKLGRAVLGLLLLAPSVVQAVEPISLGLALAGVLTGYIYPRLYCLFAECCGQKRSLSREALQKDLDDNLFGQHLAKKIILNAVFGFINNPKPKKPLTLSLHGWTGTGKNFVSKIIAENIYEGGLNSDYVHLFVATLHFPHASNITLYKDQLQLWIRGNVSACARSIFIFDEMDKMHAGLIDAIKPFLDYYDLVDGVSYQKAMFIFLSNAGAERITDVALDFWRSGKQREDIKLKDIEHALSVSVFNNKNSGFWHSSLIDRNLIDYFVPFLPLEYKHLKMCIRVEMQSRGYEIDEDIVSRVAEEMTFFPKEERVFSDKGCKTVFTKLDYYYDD

Torsin-1A (Homo sapiens) [18] = molecular target: Torsin-1A (Homo sapiens) (UniProt O14656); assay: small-molecule binders of mutant TOR1A in lysate, primary screen, cell lysate, small-molecule microarray, COS7 lysate, 635/667 nm fluorescence (AID 1150); details: COS7 hTOR1A mutant lysate, 635 nm fluorescence, higher = more signal;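 further: score pools 667 nm emission and signal to noise measuring lysate protein binding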
[19] = system: Sonic hedgehog protein (Shh); assay: small-molecule binders of Shh protein, primary screen, biochemical, small-molecule microarray, 635/667 nm fluorescence (AID 1151); details: small-molecule microarray binding, 635 nm fluorescence; higher = more signal;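 further: Shh protein binding to compounds spotted on small-molecule microarray slides; score combines spot fluorescence intensity with signal-to-noise across triplicate slides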

CC1(C)OCC(C(O)C2=CCCCC2=O)CO1 (stereo not given)
composite z-score [1]: 0.485
composite z-score [2]: 0.279
composite z-score [3]: 0.0102
composite z-score [4]: 0.945
composite z-score [5]: 0.97
composite z-score [6]: 0.938
z-score [7]: -0.867
composite z-score (Lefty1): 1.33
composite z-score [8]: 0.731
z-score [9]: 0.114 (inactive)
composite z-score [10]: 0.24
z-score [11]: 0.956 (inactive)
z-score [12]: -0.432 (inactive)
z-score [13]: -0.431 (inactive)
z-score [14]: 0.476 (inactive)
composite z-score [15]: 0.412
composite z-score [16]: -0.133
composite z-score (Torsin-1A (Homo sapiens) [17]): 0.429
composite z-score (Torsin-1A (Homo sapiens) [18]): 0.803
composite z-score [19]: 1.5

NCCCCCNC(=O)[C@@H]1C[C@@H]2C(=O)N3CCC[C@H]3C(=O)N2[C@@H]1c1cccc(OCCO)c1
composite z-score [1]: 1.83
composite z-score [2]: 0.689
composite z-score [3]: 1.13
composite z-score [4]: 0.974
composite z-score [5]: 1.34
composite z-score [6]: 0.878
z-score [7]: -0.269
composite z-score (Lefty1): 0.437
composite z-score [8]: 0.881
z-score [9]: -0.115 (inactive)
composite z-score [10]: 0.369
z-score [11]: 0.902 (inactive)
z-score [12]: -0.0862 (inactive)
z-score [13]: -0.264 (inactive)
z-score [14]: 0.325 (inactive)
composite z-score [15]: 0.899
composite z-score [16]: 1.15
composite z-score (Torsin-1A (Homo sapiens) [17]): -0.0659
composite z-score (Torsin-1A (Homo sapiens) [18]): 1.36
composite z-score [19]: 0.696

COc1ccc([Si](C)(C)[C@H]2[C@H](CCO)O[C@@]3(C(=O)N(Cc4cccc(NC(=O)[C@H](C)O)c4)c4ccccc43)[C@@H]2C)cc1
composite z-score [1]: 1.75
composite z-score [2]: 1.15
composite z-score [3]: 0.598
composite z-score [4]: 0.83
composite z-score [5]: 1.11
composite z-score [6]: 0.684
z-score [7]: -0.598
composite z-score (Lefty1): 1.23
composite z-score [8]: 0.23
z-score [9]: -0.208 (inactive)
composite z-score [10]: 0.209
z-score [11]: -7.96 (inactive)
z-score [12]: -1.52 (inactive)
z-score [13]: 3.1 (inactive)
z-score [14]: -0.878 (inactive)
composite z-score [15]: 0.394
composite z-score [16]: -0.0468
composite z-score (Torsin-1A (Homo sapiens) [17]): 0.715
composite z-score (Torsin-1A (Homo sapiens) [18]): 0.916
composite z-score [19]: 1.98

CCN1C(=O)[C@H]2[C@H]3[C@H](O)C=CC(=O)[C@@H]3CC[C@H]2C1=O
composite z-score [1]: 0.635
composite z-score [2]: 0.936
composite z-score [3]: 0.0565
composite z-score [4]: 0.677
composite z-score [5]: 0.307
composite z-score [6]: 0.731
z-score [7]: -0.774
composite z-score (Lefty1): 0.514
composite z-score [8]: 0.295
z-score [9]: -0.605 (inactive)
composite z-score [10]: 0.213
z-score [11]: 0.148 (inactive)
z-score [12]: 0.465 (inactive)
z-score [13]: 0.342 (inactive)
z-score [14]: 0.069 (inactive)
composite z-score [15]: 0.232
composite z-score [16]: -0.0759
composite z-score (Torsin-1A (Homo sapiens) [17]): 0.0994
composite z-score (Torsin-1A (Homo sapiens) [18]): 0.546
composite z-score [19]: 0.62

COc1ccc(COC(=O)NN=C2C[C@@H](O)[C@@H](O)[C@@H]3[C@@H]4C(=O)N(c5ccc(F)cc5F)C(=O)[C@@H]4CC[C@@H]23)cc1
composite z-score [1]: 0.257
composite z-score [2]: -0.769
composite z-score [3]: 0.0141
composite z-score [4]: 0.794
composite z-score [5]: -0.409
composite z-score [6]: -0.0007
z-score [7]: -0.604
composite z-score (Lefty1): -0.291
composite z-score [8]: 0.744
z-score [9]: 0.506 (inactive)
composite z-score [10]: -0.207
z-score [11]: 0.0335 (inactive)
z-score [12]: 1.02 (inactive)
z-score [13]: 1.61 (inactive)
z-score [14]: -0.0874 (inactive)
composite z-score [15]: 0.509
composite z-score [16]: -0.0762
composite z-score (Torsin-1A (Homo sapiens) [17]): -0.372
composite z-score (Torsin-1A (Homo sapiens) [18]): 0.389
composite z-score [19]: -1.13

COC(=O)CC=C[C@H](C)[C@H](CO)NS(=O)(=O)c1ccc(C)cc1
composite z-score [1]: 0.422
composite z-score [2]: 0.447
composite z-score [3]: 0.265
composite z-score [4]: 0.466
composite z-score [5]: 0.525
composite z-score [6]: 0.621
z-score [7]: -0.655
composite z-score (Lefty1): 0.701
composite z-score [8]: -0.037
z-score [9]: -0.54 (inactive)
composite z-score [10]: 0.378
z-score [11]: -1.27 (inactive)
z-score [12]: -0.0262 (inactive)
z-score [13]: -0.434 (inactive)
z-score [14]: -0.692 (inactive)
composite z-score [15]: 0.293
composite z-score [16]: -0.122
composite z-score (Torsin-1A (Homo sapiens) [17]): 0.375
composite z-score (Torsin-1A (Homo sapiens) [18]): 0.0191
composite z-score [19]: 0.82

C=CC[C@@H]1C=C[C@H](ON=C(C)CCN2CCc3nc(CC)c(CC)cc3C2)[C@@H](CO)O1
composite z-score [1]: 0.242
composite z-score [2]: -0.202
composite z-score [3]: -0.191
composite z-score [4]: -1.5
composite z-score [5]: 1.3
composite z-score [6]: 0.466
z-score [7]: 2.17
composite z-score (Lefty1): 1.48
composite z-score [8]: 0.0749
z-score [9]: 0.624 (inactive)
composite z-score [10]: 0.255
z-score [11]: -0.667 (inactive)
z-score [12]: 0.983 (inactive)
z-score [13]: 3.51 (inactive)
z-score [14]: 0.319 (inactive)
composite z-score [15]: 0.372
composite z-score [16]: 0.0785
composite z-score (Torsin-1A (Homo sapiens) [17]): 0.97
composite z-score (Torsin-1A (Homo sapiens) [18]): 1.12
composite z-score [19]: 1.85

CCN1C(=O)[C@H]2[C@H]3[C@H](O)[C@H](O)CC(=NOC(C)CN4CCCCc5nc(C)c(C)cc54)[C@@H]3CC[C@H]2C1=O (stereo not given in full)
composite z-score [1]: 2.1
composite z-score [2]: 0.0084
composite z-score [3]: 0.167
composite z-score [4]: -0.323
composite z-score [5]: 0.861
composite z-score [6]: 0.541
z-score [7]: 0.0743
composite z-score (Lefty1): 0.672
composite z-score [8]: 0.0283
z-score [9]: 0.161 (inactive)
composite z-score [10]: 0.185
z-score [11]: 0.06 (inactive)
z-score [12]: 1.07 (inactive)
z-score [13]: 0.778 (inactive)
z-score [14]: 0.618 (inactive)
composite z-score [15]: -0.0098
composite z-score [16]: -0.024
composite z-score (Torsin-1A (Homo sapiens) [17]): 0.763
composite z-score (Torsin-1A (Homo sapiens) [18]): 0.769
composite z-score [19]: 0.809

CCOC(=O)[C@H](Cc1ccccc1)NC(=O)CCC1CC(OC(=O)NCc2ccc3c(c2)OCO3)CC2(CCCC(COC(=O)NCc3ccccc3)O2)O1 (stereo not given in full)
composite z-score [1]: 1
composite z-score [2]: 1.12
composite z-score [3]: -0.108
composite z-score [4]: 0.347
composite z-score [5]: 0.725
composite z-score [6]: 0.69
z-score [7]: 1.64
composite z-score (Lefty1): 0.688
composite z-score [8]: 0.335
z-score [9]: 0.66 (inactive)
composite z-score [10]: 0.0594
z-score [11]: -0.256 (inactive)
z-score [12]: -0.971 (inactive)
z-score [13]: -0.155 (inactive)
z-score [14]: 0.807 (inactive)
composite z-score [15]: 1.13
composite z-score [16]: -0.168
composite z-score (Torsin-1A (Homo sapiens) [17]): 0.0156
composite z-score (Torsin-1A (Homo sapiens) [18]): 0.28
composite z-score [19]: 0.944

C[C@@H](c1ccccc1)N1C(=O)[C@H]2[C@H]3[C@H](O)[C@H](O)CC(=NOC[C@@H](O)COCc4ccco4)[C@@H]3CC[C@H]2C1=O
composite z-score [1]: -0.623
composite z-score [2]: -0.604
composite z-score [3]: 0.126
composite z-score [4]: 0.448
composite z-score [5]: -0.761
composite z-score [6]: -0.728
z-score [7]: -0.62
composite z-score (Lefty1): -0.809
composite z-score [8]: 0.112
z-score [9]: 0.558 (inactive)
composite z-score [10]: -0.253
z-score [11]: 0.333 (inactive)
z-score [12]: -0.0196 (inactive)
z-score [13]: -0.292 (inactive)
z-score [14]: 0.236 (inactive)
composite z-score [15]: -0.485
composite z-score [16]: -0.176
composite z-score (Torsin-1A (Homo sapiens) [17]): -0.304
composite z-score (Torsin-1A (Homo sapiens) [18]): -0.294
composite z-score [19]: -0.494
